Bioassay records from PubChem BioAssay.
aSyn 5UTR act – Activators working through SNCA 5'UTR binding (MLPCN). alpha-synuclein 5'UTR reporter, activators screen. activity score, % (tested at 7.5 µM), hits read low. hit rate 7.1% among 300,000; in the data active = activity score below about -60%
Active calls of the source: *. Only a sample is shown.

SMILES	aSyn 5UTR act
COc1ccc(-c2cc(CS(=O)(=O)c3ccccc3)on2)cc1	-158*
NC(=O)c1c(NC(=O)c2cccnc2)sc2c1CCCCC2	-177*
O=C(Nc1nc2ccccc2[nH]1)c1cccc(F)c1	-62*
N/C(=N\OC(=O)Cc1ccccc1)c1ccc(Br)cc1	-80*
CC(C)c1ccc(NC(=O)N2CCOCC2)cc1	-107*
Cc1ccccc1NC(=O)c1ccc2ccccc2c1	-150*
CCc1nc2ccc(C(=O)O)cc2nc1CC	-63*
COc1ccc(C(=O)CNc2ccccc2Br)cc1	-181*
O=C(NC(=S)Nc1ccc(N2CCOCC2)cc1)c1ccccc1	-148*
CC1CCC(NC(=O)c2ccc3snnc3c2)CC1 (stereo not drawn)	-86*
Cc1noc(N)c1C(=O)Nc1ccc(C(C)(C)C)cc1	-106*
CC1CCCCC12NC(=O)N(CC(=O)NC(=O)Nc1ccc3c(c1)OCCO3)C2=O (stereo not drawn)	-169*
Cc1ccc(Nc2nc(-c3c(C)nc4ncccn34)cs2)cc1	84
C(=N\N1CCN(c2ccccc2)CC1)/c1ccccc1	-123*
Cc1cc(N/N=C/c2ccc(O)c(C)c2O)nc(-c2ccccc2O)n1	87
C/C(=N\NC(=O)CN1CCCCC1)c1cccc([N+](=O)[O-])c1	-93*
Cc1cccc(-n2ncc3c(NCCCn4ccnc4)ncnc32)c1	-129*
CN(C(=O)c1cc2c(=O)n3ccccc3nc2n1C)C1CCCCC1	-90*
CC(C)c1ccc(N(C(=O)c2ccco2)C(C(=O)NC2CCCC2)c2ccncc2)cc1 (stereo not drawn)	-150*
Cc1cc(C)c2nc(C)cc(N/N=C/c3ccc(O)cc3)c2c1	112
Cn1cccc1C(=O)C(=O)Nc1ccccc1	-112*
COc1cccc(NC(=O)C(C)SCc2ccccc2)c1 (stereo not drawn)	-63*
Cc1ccc(/C=C2\SC(=S)N(CCCC(=O)Nc3ccc(O)cc3)C2=O)cc1	104
CC(=O)c1ccc(-c2nc3ccccc3n2C)o1	-143*
Cc1cccc(NC(=O)CCOc2ccccc2)c1	-74*
SMILES	aSyn 5UTR act
CN(C)Cc1c(C(=O)N/N=C/c2ccc(OCc3c(F)cccc3Cl)cc2)nnn1-c1nonc1N	-76*
O=C(/C=C(/c1ccc(Cl)cc1)n1cncn1)c1ccccc1	-62*
CCCN1C(=O)c2cccc3c(N4CCCCC4)ccc(c23)C1=O	-83*
Cc1cnc(C(=O)Nc2nnc(C3CC3)s2)cn1	-97*
CCN(Cc1ccncc1)C(=O)c1cc(COc2ccc(OC)cc2Cl)on1	-111*
CC(=O)c1cccc(NC(=O)c2ccc3c(c2)OCO3)c1	-128*
CCN(CC)C(=O)c1ccc(COc2ccc(Cl)c(C)c2)o1	-119*
COc1ccc(OCc2cc(C(=O)N(C)Cc3cc(C)no3)no2)c(Cl)c1	-182*
COc1cc(C(=O)Nc2nc3ccc(C)cc3s2)ccc1OCc1c(C)noc1C	-99*
Cc1ccc(S(=O)(=O)N2CCCC(C(=O)Nc3ccc(NC(=O)c4ccccn4)cc3)C2)cc1 (stereo not drawn)	-74*
Cc1cccnc1NC(=S)Nc1ccc(Cl)c(Cl)c1	-142*
O=C(OCc1nc2ccccc2s1)c1cc2ccccc2oc1=O	-100*
COc1cc(C2CC(=O)Nc3n[nH]c(-c4ccccc4)c32)cc(OC)c1OC (stereo not drawn)	-120*
COc1cccc(C(=O)Nc2nc3ccccc3[nH]2)c1	63
c1ccc(-c2noc(CC3CCCCC3)n2)cc1	-169*
O=C(CSc1ccccc1)NC1CCCCCC1	-82*
COc1cccc(NC(=O)c2csc3c2CCCC3)c1	-134*
CC1(C)CCc2cc(-c3ccn(S(=O)(=O)c4ccccc4Cl)n3)ccc2O1	-84*
COc1ccc(-n2nc3cc(C)c(NC(=O)c4cccnc4)cc3n2)cc1	-83*
Cc1cccc(NC(=O)COc2ccc(Br)cc2)n1	-71*
CC(=O)/C(=N/Nc1ccc(Br)cc1)N1CCCc2ccccc21	61
CCOC(=O)c1sc(NC(=S)NC(=O)CC(C)C)cc1C	-102*
O=C(/C=C/c1ccc(F)cc1)Nc1nc2ccccc2[nH]1	-129*
CCCC(=O)Nc1ccc(NC(=O)c2ccccc2F)cn1	-90*
Cc1ccc(NC(=S)Nc2cc(C)on2)cc1	-71*
SMILES	aSyn 5UTR act
Fc1ccc2nc(Nc3nc4cc5c(cc4s3)OCCO5)sc2c1	-128*
O=C(Nc1ccc2c(c1)OCO2)c1cc(C2CC2)on1	-148*
CCn1ncc(C(=O)Nc2cccc(Cl)c2)c1C	-207*
O=C(Nc1ccc2oc(-c3ccccc3)nc2c1)c1cccs1	-295*
C/C(N)=C(/C#N)C(=O)CSc1nnc(Nc2ccccc2)s1	-125*
COc1cc(CNc2ccc3[nH]c(=O)[nH]c3c2)ccc1OCc1ccccc1	-86*
Cc1cc(C)nc(SCC(=O)OCC(=O)Nc2nc3ccccc3s2)n1	-70*
C(=N\NCc1ccccc1)/c1ccc2nccnc2c1	-106*
Cc1ccc(C(=O)N(C)c2nnc(-c3ccncc3)s2)cc1	-107*
CC(=O)Oc1oc(-c2ccccc2)nc1/C=N/c1ccccn1	-72*
Cc1ccc(-c2nc3ccccc3o2)cc1NC(=S)NC(=O)c1cccs1	-75*
CCOC(=O)N/N=C\c1ccccc1OC/C=C/c1ccccc1	-95*
Cc1ccc(N=C2NC(=O)/C(=C/c3cccn3C)S2)cc1	-80*
CN1CCN(/N=C/c2ccc(Cl)c(Cl)c2)CC1	-145*
COc1ccc(-n2nc3cc(C)c(NC(=O)CC(C)C)cc3n2)cc1	-123*
COC1=C(C)C(O)=C(C(=O)/C=C/c2ccccc2)C(=O)C1(C)C	-104*
CCOC(=O)c1ccc(NC(=O)C2CC3CCC2C3)cc1 (stereo not drawn)	-128*
O=C(Nc1ccccc1)Nc1ccccn1	-126*
COc1ccc(C(=O)/C(=C/O)N=Nc2ccc(F)cc2)cc1	-64*
Nc1nc(Nc2cccc(F)c2)nc2ccccc12	-196*
O=C(O)COc1cccc2ccccc12	-65*
Cc1ccc(-n2nc3c([n+]2[O-])CCc2c-3no[n+]2[O-])cc1	-141*
CC(=O)c1ccc(N/N=C(/C(N)=O)C2=NC(C)(C)Cc3ccccc32)cc1	56
CCOC(=O)C1CCCN(C(=O)CCC(=O)Nc2ccc3nc(N4CCOCC4)cc(C)c3c2)C1 (stereo not drawn)	-63*
CCCc1ccc(OCc2ccc(C(=O)N/N=C/c3cccnc3)o2)cc1	-143*
SMILES	aSyn 5UTR act
CCC(C)NC(=O)Cc1c(C)c2cc3c(cc2oc1=O)OC(C)(C)CC3 (stereo not drawn)	-118*
O=C(Nc1ccccn1)c1ccc(Cl)c(S(=O)(=O)N2CCCCCC2)c1	-81*
COCCOC(=O)c1[nH]c2c(c1C)C(=O)C(C(=O)OC)C(C)C2 (stereo not drawn)	-88*
COCCCNC(=O)c1cc2c(-c3ccc(Cl)cc3)nn(C)c2s1	-72*
CC(=O)Cn1nnc2sc(-c3ccccc3)cc2c1=O	-90*
CC(=O)Nc1ccc(S(=O)(=O)NC(CC(=O)NCCc2ccccc2)C(C)C)cc1 (stereo not drawn)	-109*
Cn1c(/C(C#N)=C/c2ccc(O)cc2)nc2ccccc21	-126*
FCCCOc1ccc(/C=N/OCc2ccc(Cl)cc2)cc1	-70*
COc1ccc(NCc2nnc(SCC(=O)Nc3cc(C)cc(C)c3)o2)cc1	-65*
COc1ccc(-c2noc(C3CCCN(C(=O)c4ccccc4)C3)n2)cc1 (stereo not drawn)	-76*
O=C(Nc1ccc2oc(-c3ccccc3F)nc2c1)c1cncc(Br)c1	-65*
CC1=NN(c2ccccc2)C(=O)/C1=C\C=C\c1ccccc1	-127*
CC(=O)c1ccc(-c2ccc(C(=O)N3CCN(c4ccc(F)cc4)CC3)o2)cc1	-73*
Cn1cc(C(=O)N/N=C/C(Br)=C\c2ccccc2)ccc1=O	-83*
Brc1ccc(-c2nnc(-c3ccccc3Br)o2)cc1	-100*
CCC(=O)n1nc(-c2ccc(Cl)cc2)nc1NCc1ccccc1	-93*
COc1ccc(CC(=O)Nc2cc3oc4ccccc4c3cc2OC)cc1	-162*
